Screen size: about 1,300 compounds; about 460 (35%) were called active. Not shown: some 39% with an inconclusive outcome. Calls follow the shape of the dose curve; as a rule, active = well fitted inhibition curve with a large enough effect; inconclusive = small, poorly fitted or top-dose-only effect; inactive = flat fitted curve, though single readings scatter. This is one part of the list.
Potency is read from the fitted curve at half-maximal effect.

The target in this assay is Protein phosphatase EYA2 (Homo sapiens) (UniProt O00167). Nature of the assay: qHTS for Inhibitors of the Phosphatase Activity of Eya2: Confirmatory Assay for Cherry-picked Compounds. Also: nearly all actives have a fitted effect of over 65% in size.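 As to activity change, negative = inhibition: 0% = DMSO wells and -100% = EGTA control giving full inhibition.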 The note with it: purified EYA2 phosphatase activity, qHTS confirmation; series mostly up to 46.1 µM; activity change, negative = inhibition: at the top concentration. In short, it runs like this: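 Eya2 (0.2 uM working solution) preincubated 10 min at room temperature with compound in pH 7.5 HEPES buffer with MgCl2, BSA, DTT. OMFP added (50 uM working solution), 10 min more; fluorescence 485/525 nm, normalized to EGTA and DMSO.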
Sequence of Protein phosphatase EYA2 (Homo sapiens) (O00167 whole entry, looked up): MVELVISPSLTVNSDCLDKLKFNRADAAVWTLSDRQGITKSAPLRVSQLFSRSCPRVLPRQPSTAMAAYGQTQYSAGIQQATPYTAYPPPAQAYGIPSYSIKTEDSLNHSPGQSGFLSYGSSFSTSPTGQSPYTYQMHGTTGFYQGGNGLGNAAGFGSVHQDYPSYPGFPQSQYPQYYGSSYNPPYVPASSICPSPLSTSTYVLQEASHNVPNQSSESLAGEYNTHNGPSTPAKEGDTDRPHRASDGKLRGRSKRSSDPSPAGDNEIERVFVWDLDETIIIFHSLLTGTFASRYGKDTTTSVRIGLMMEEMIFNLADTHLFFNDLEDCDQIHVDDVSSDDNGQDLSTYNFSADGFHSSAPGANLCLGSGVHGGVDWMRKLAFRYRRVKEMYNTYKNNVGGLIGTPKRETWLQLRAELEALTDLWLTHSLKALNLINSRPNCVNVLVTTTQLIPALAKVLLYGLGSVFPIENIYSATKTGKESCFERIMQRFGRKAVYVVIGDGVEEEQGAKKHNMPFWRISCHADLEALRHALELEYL
On to `Cc1cccc(C)c1Nc1c(-c2ccccn2)nc2ccccn12`, for which the Potency was 7.57 µM (active). As for `O=C1C(NS(=O)(=O)c2cccs2)=C(N2CCN(Cc3ccccc3)CC2)C(=O)c2ccccc21`, the Potency is 13.5 µM (active). As for `O=[N+]([O-])c1ccc(/C=C2\C=Cc3ccccc32)cc1`, the Potency is 4.78 µM (active). As for `O=C(Oc1ccc(C(=S)N2CCOCC2)cc1)c1ccccc1[N+](=O)[O-]`, the Potency is 13.5 µM (active).

Consider `O=C(NCc1ccco1)C1CC2CCC1C2` (stereo unspecified), for which the “activity change, negative = inhibition” value was -4.68% (inactive). `O=C1c2ccccc2C(=O)c2c(Nc3ccc(CCO)cc3)ccc(O)c21`: the Potency is 6.01 µM (active). Consider `O=C(COc1ccccc1/C=C1/NC(=O)NC1=O)Nc1ccccc1`, for which the “activity change, negative = inhibition” value is -25.6% (inactive). Take `COc1cccc(OC)c1C(=O)OCC(=O)NCC1CCCCC1`: the “activity change, negative = inhibition” value was -9.42% (inactive). In the case of `NC(=O)c1nc(C(=O)N2CCCCC2)c2ccccc2n1`, the “activity change, negative = inhibition” value was -4.08% (inactive).

For `COc1ccc(NC(=O)COc2cccc3c2CCN(C)C3=O)c(OC)c1`, the Potency is 12 µM (active). For `O=C1C=C(Nc2ccccc2)C(=O)c2ccccc21`, the Potency was 6.01 µM (active). Turning to `O=C(Oc1ccc(C(=S)N2CCOCC2)cc1)c1ccccc1F`, the Potency is 6.01 µM (active).

`Cc1ccc(NC(=O)c2cc(=O)c3ccccc3o2)cc1S(=O)(=O)N1CCCCC1`: the Potency is 12 µM (active).

`CC1CCCCC1Nc1nc2ccc(Cl)cc2n2cnnc12` (stereo unspecified): the “activity change, negative = inhibition” value was -24% (inactive). Consider `COc1ccc2c(c1)-c1c(ssc1=S)C(C)(C)N2S(=O)(=O)c1ccc(C)cc1`, for which the Potency is 16.9 µM (active).

For the compound `O=C(O)c1cc(N2N=C(C(F)(F)F)/C(=C/C=C/c3ccco3)C2=O)ccc1Cl`, the Potency was 1.51 µM (active). On to `COc1cnc(-c2ccccn2)nc1Oc1ccc(C(C)(C)C)cc1`, for which the Potency is 3.79 µM (active). On to `O=C(CSc1ccc(-c2ccccn2)nn1)N1CCCC1`, for which the Potency was 12 µM (active). Turning to `O=C(Nc1nc2c(F)cc(F)cc2s1)c1ccc([N+](=O)[O-])o1`, the “activity change, negative = inhibition” value is -27.1% (inactive). As to `COc1cc(C=NO)nc(-c2ccccn2)c1`, the Potency was 1.2 µM (active).

On to `CCC(=O)NC(c1cccs1)c1cc(Cl)c2cccnc2c1O` (stereo unspecified), for which the Potency is 1.51 µM (active). For `COc1cc(N(C)C)c(OC)cc1/C=C1\C=Cc2ccccc21`, the Potency is 5.36 µM (active).

Take `Cn1c(-c2cc(Cl)ccc2O)nc2c1c(=O)[nH]c(=O)n2Cc1ccccc1`: the “activity change, negative = inhibition” value was -7.95% (inactive). As for `COCc1cc(O)c(O)c(O)c1-c1c(COC)cc(O)c(O)c1O`, the “activity change, negative = inhibition” value is -12.3% (inactive). As to `O=C(Oc1ccc(C(=S)N2CCOCC2)cc1Br)c1ccccc1F`, the Potency is 16.9 µM (active). Turning to `Cn1c2ccccc2c2nnc(SCC(=O)Nc3cccc(O)c3)nc21`, the Potency was 13.5 µM (active).

As for `Cc1ccc(CNC(=O)c2ccc(-n3cccc3)cc2)cc1`, the “activity change, negative = inhibition” value was -19.7% (inactive).

Regarding `COc1ccccc1-c1noc2c1C(=O)N(Cc1cn(-c3ccc(Cl)cc3)nn1)CC2`, the “activity change, negative = inhibition” value was -24.7% (inactive). In the case of `CSCCC(=O)Nc1nc(-c2ccccn2)cs1`, the Potency was 19 µM (active). For `O=c1c(CO)cc(CO)cc(CO)c1O`, the Potency was 5.36 µM (active). Turning to `Cc1cc2oc(C(=O)N(Cc3ccc(N(C)C)cc3)CC3CCCO3)c(C)c2cc1C` (stereo unspecified), the Potency was 8.49 µM (active). In the case of `Cc1cccc(S(=O)(=O)C(C#N)c2nc3ccccc3nc2N2CCOCC2)c1` (stereo unspecified), the “activity change, negative = inhibition” value is -19.8% (inactive).

With `COc1ccc(C(=O)C2CCCN(C(=O)c3cccc(N(C)C)c3)C2)cc1OC` (stereo unspecified), the “activity change, negative = inhibition” value is -24.1% (inactive). Regarding `NNC(=O)c1nc[nH]c1C(=O)Nc1ccccn1`, the Potency was 8.49 µM (active).

Turning to `COc1cc2[nH]cc(C(=O)NCc3ccccc3)c(=O)c2cc1OC`, the Potency was 5.36 µM (active).

With `COc1ccc(CCNc2nc(-c3ccccn3)cs2)cc1OC`, the Potency was 7.57 µM (active). Regarding `CCOC(=O)C1=C(N)Oc2c(oc(CO)cc2=O)C1c1ccc(Cl)cc1` (stereo unspecified), the “activity change, negative = inhibition” value is -29.1% (inactive). As to `Cc1cc(NC(=O)CSc2nnnn2-c2ccccc2C)no1`, the “activity change, negative = inhibition” value was -21.9% (inactive). Consider `O=c1c(O)c(-c2ccc(O)cc2O)oc2cc(O)cc(O)c12`, for which the Potency was 8.49 µM (active). Same read-out and setting: with `CC(=O)N1CCN(/[N+]([O-])=N/Oc2ccc([N+](=O)[O-])cc2[N+](=O)[O-])CC1` the figure was 19 µM (active). Turning to `Nc1ccc2nc3c(=O)[nH]c(=S)[nH]c3nc2c1`, the Potency is 6.01 µM (active).

As to `CCOC(=O)c1nn2c(C(F)(F)F)cc(-c3ccc(OC)cc3)nc2c1Br`, the Potency was 12 µM (active). In the case of `COC(=O)c1sc2cc(C(F)(F)F)cnc2c1-c1cccnc1`, the “activity change, negative = inhibition” value was -1.68% (inactive). Turning to `Nc1nc2cc3ccccc3cc2[nH]c1=O`, the “activity change, negative = inhibition” value was -10.3% (inactive). Turning to `O=C(O)CCN1C(=O)/C(=C/c2ccc(-c3nc4ccccc4s3)o2)SC1=S`, the Potency was 3.79 µM (active).

In the case of `O=C(CSc1ccc2c(c1)OCCO2)Nc1ccc2c(c1)OCO2`, the “activity change, negative = inhibition” value was -15.6% (inactive). For `COc1ccc(/C=C(/C#N)C(=O)Nc2ccc(O)cc2)cc1C(=O)O`, the Potency is 9.53 µM (active). For the compound `Cn1c(=O)n(CCO)c(=O)c2c1nc(Br)n2Cc1ccccc1`, the “activity change, negative = inhibition” value is -3.69% (inactive). As to `Cc1ccc(C2CC(c3ccc(Br)cc3)=NN2C(=O)CSC2=NN3CCCC(=O)N=C3S2)cc1` (stereo unspecified), the “activity change, negative = inhibition” value is -26.2% (inactive). Take `O=C(CSc1ccc(-c2ccccn2)nn1)N1CCCCC1`: the Potency is 7.57 µM (active).

For the compound `Cc1ccc(C(=O)Oc2ccc(C(=S)N3CCOCC3)cc2)cc1`, the Potency was 1.2 µM (active).

For `CCc1nc2ccc(C(=O)NCCOc3ccc(OC)cc3)cn2c1N(CCC(C)C)CCN(C)C`, the “activity change, negative = inhibition” value was -16.6% (inactive). Consider `CCN(CC)C(=O)c1ccc(O)c(OC)c1`, for which the “activity change, negative = inhibition” value is 1.29% (inactive). On to `Cc1c(C(=O)O)c(O)cc2c1C(=O)c1c(O)c([C@H]3O[C@H](CO)[C@@H](O)[C@H](O)[C@H]3O)c(O)c(O)c1C2=O`, for which the Potency is 16.9 µM (active).

Regarding `Cc1cc(=O)n2[nH]c(Nc3cccc(Cl)c3)nc2n1`, the “activity change, negative = inhibition” value was -20.9% (inactive). With `CNc1cccc2c1C(=O)c1ccccc1C2=O`, the Potency was 1.69 µM (active). `COc1ccc(NC(=O)c2ccc(CN3CCc4ccccc4C3)cc2)c(OC)c1`: the “activity change, negative = inhibition” value is -24.9% (inactive). For the compound `O=c1[nH]c(/C=C\c2ccc(O)cc2)nc(O)c1[N+](=O)[O-]`, the “activity change, negative = inhibition” value was -17% (inactive). In the case of `CC(=O)Nc1ccc(S(=O)(=O)N2C3CCCC2CC(NC(=O)C2CCCCC2)C3)cc1` (stereo unspecified), the “activity change, negative = inhibition” value was -9.63% (inactive). Consider `NCC(=O)Nc1ccc(Cl)cc1C(=O)c1ccc[nH]1`, for which the “activity change, negative = inhibition” value was -11.7% (inactive).

Regarding `COc1ccc(CNC(=O)c2sc(=O)n(Cc3cc(Cl)ccc3OC)c2C)cc1`, the “activity change, negative = inhibition” value was -20.1% (inactive).

Take `O=C(Nc1ccc(-c2nc3cccnc3s2)cc1)C1CCCO1` (stereo unspecified): the “activity change, negative = inhibition” value was -24.1% (inactive).

Regarding `Cc1c(CCO)c(=O)n(-c2ccccc2)n1S(=O)(=O)c1c(Cl)cc(Cl)cc1Cl`, the Potency is 3.01 µM (active). For `Cc1ccc(C(=O)Oc2ccc(N3C(=O)CCC3=O)c(C)c2)cc1`, the Potency is 2.69 µM (active). Still for that read-out and setting: with `Cc1cnc2ccc(I)cc2c1/C=C/c1ccc(N(C)C)cc1` the figure was 7.57 µM (active).

Regarding `Cc1cc(NS(=O)(=O)c2ccc(NC(=O)c3cc4c(=O)n5ccccc5nc4s3)cc2)nc(C)n1`, the Potency was 8.49 µM (active). Take `Cc1nn(C)c(Cl)c1CN1CCCC(CO)(Cc2cccc(Cl)c2)C1` (stereo unspecified): the “activity change, negative = inhibition” value was -16.1% (inactive). Turning to `COc1cc(NS(=O)(=O)c2ccc(N/C=C\C(=O)c3ccc(OC)c(OC)c3)cc2)nc(OC)n1`, the Potency is 9.53 µM (active). As for `CN(CC(=O)Nc1cccc(F)c1)C(=O)c1ccc(COc2ccccc2)cc1`, the “activity change, negative = inhibition” value is -2.16% (inactive). Take `CCN(CC)c1ccc(NC(=O)COC(=O)CSc2ccc(Br)cc2C)cc1`: the Potency is 12 µM (active). Consider `O=C(c1ccc2c(=O)n3c(nc2c1)CCCCC3)N1CCN(c2cccc(Cl)c2)CC1`, for which the Potency was 16.9 µM (active).

As to `COc1cc(/C=C2/C=Cc3ccccc32)ccc1N(C)C`, the Potency is 6.75 µM (active).

As for `CCOC(=O)c1sc(NC(=O)CSc2nc(O)c(Cc3ccccc3)c(=O)[nH]2)nc1C`, the Potency was 19 µM (active). In the case of `CC(Oc1ccc(F)cc1)C(=O)Nc1cc(S(=O)(=O)N2CCCCC2)ccc1N1CCN(C)CC1` (stereo unspecified), the “activity change, negative = inhibition” value was -25.7% (inactive). As to `COc1ccc(N2CCN(C(=O)c3cc(-c4cc(OC)ccc4OC)nc4ccccc34)CC2)cc1`, the Potency was 16.9 µM (active).

Regarding `COc1ccc(Cc2nc3c4c(ncn3n2)Oc2ccc3ccccc3c2C4c2ccc(OC)c(OC)c2)cc1` (stereo unspecified), the “activity change, negative = inhibition” value was -18.2% (inactive).

In the case of `CN(C)c1ccc(/C=C2\C=Cc3ccccc32)cc1[N+](=O)[O-]`, the Potency is 6.75 µM (active). Consider `C1=Cc2ccccc2/C1=C\c1cc2c3c(c1)CCCN3CCC2`, for which the Potency is 7.57 µM (active). `O=S(=O)(Nc1cccc(-c2cn3cccnc3n2)c1)c1ccccc1`: the Potency is 4.78 µM (active). Still for that read-out and setting: with `CCOc1ccc(NC(=O)COc2cccc3cccnc23)cc1S(=O)(=O)N1CCCC1` the figure was 19 µM (active); with `O=C(Nc1nncs1)c1cc(-c2ccco2)nc2ccccc12`, 19 µM (active); with `CCOC(=O)c1c(C)oc2c1c(C=NCc1ccccn1)c(O)c1ccccc12`, 15.1 µM (active).

Consider `COc1cc(OC)c(NC(=O)CN(C)S(=O)(=O)c2ccc(-c3ccc(=O)[nH]n3)s2)cc1Cl`, for which the Potency was 4.26 µM (active). Regarding `C[C@H](CCC(=O)NCC(=O)O)[C@H]1CC[C@H]2[C@@H]3[C@H](O)C[C@@H]4C[C@H](O)CC[C@]4(C)[C@H]3C[C@H](O)[C@]12C`, the “activity change, negative = inhibition” value was -6.72% (inactive).

Turning to `O=C(Nc1ccccc1)C1=C(c2ccccc2)S(=O)(=O)CCS1(=O)=O`, the Potency was 13.5 µM (active). On to `CCC(=O)Nc1ccc(-c2nnc(SCc3ccccc3)n2C)cc1`, for which the “activity change, negative = inhibition” value is -7.17% (inactive). Same read-out and setting: with `C[C@](N)(Cc1ccc(O)c(O)c1)C(=O)O` the figure was -6% (inactive). For `CC12CC3(C)CC(C)(C1)CC(C(=O)NC(=S)N1CCOCC1)(C2)C3`, the “activity change, negative = inhibition” value was -20% (inactive). With `NC(=O)c1ccc(-c2nnc(Nc3ccc(S(N)(=O)=O)cc3)c3ccccc23)cc1`, the Potency is 13.5 µM (active). On to `Cc1ccc(Nc2c(-c3ccccn3)nc3ccc(C)cn23)cc1`, for which the Potency is 4.26 µM (active). In the case of `COc1ccc(-c2nc(N)ncc2-c2csc(C)n2)c(O)c1`, the “activity change, negative = inhibition” value was -21.3% (inactive). Regarding `O=C(Oc1ccc(C(=S)N2CCOCC2)cc1)c1cccc(Cl)c1`, the Potency was 8.49 µM (active). `N#Cc1c2nc3ccccc3nc2n2cc(NC(=O)c3ccc(F)cc3)ccc12`: the Potency is 4.26 µM (active). On the same count and under the same terms, with `N#C/C(=C\C1=C(N2CCOCC2)C(=C\c2ccccc2)/CC1)C(=O)Nc1ccccc1F` the figure was 1.07 µM (active). With `O=c1oc(-c2ccco2)nc2ccccc12`, the Potency was 19 µM (active). Same read-out and setting: with `COC(=O)c1ccc(OC(=O)c2cccs2)cc1` the figure was 10.7 µM (active).

The record behind these values is PubChem BioAssay AID720540 (National Center for Advancing Translational Sciences (NCATS), 2013).
